Results reported in PubChem BioAssay (EPA / NIEHS).
The source made the active and inactive calls. The calls were made as follows: active = hit-call score of the fitted dose curve at least 0.9, where 1 is the maximum; inactive = score below 0.9.

Legend:
Conditions in all cases: mRNA level, 48 h; actives raise or lower the signal
[1] = read-out: growth arrest and DNA damage 45 (GADD45B), GADD45B (gene 4616); experiment: LTEA_HepaRG_GADD45B: Life Technologies and Expression Analysis (LTEA) Assay for growth arrest and DNA damage 45 (GADD45B) using HepaRG (AID 2283461)
In short: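 Transcript level quantified by Fluidigm TaqMan qRT-PCR with three housekeeping genes for normalization, analyzed for up- or down-regulation against 0.5% DMSO. HepaRG cultures dosed 48 h at eight half-log concentrations up to 100 uM, duplicates.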

[2] = read-out: ABC Transporter (ABCC3), ABCC3 (gene 8714); experiment: LTEA_HepaRG_ABCC3: Life Technologies and Expression Analysis (LTEA) Assay for ABC Transporter (ABCC3) using HepaRG (AID 2283462)
In short: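 Transcript level by TaqMan qRT-PCR, normalised to three housekeeping genes, fitted in both directions relative to vehicle. Chemicals tested in duplicate at eight half-log concentrations up to 100 uM for 48 h on HepaRG cells (0.5% DMSO).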

[3] = read-out: ABC Transporter (ABCC2), ABCC2 (gene 1244); experiment: LTEA_HepaRG_ABCC2: Life Technologies and Expression Analysis (LTEA) Assay for ABC Transporter (ABCC2) using HepaRG (AID 2283464)
In short: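 Endpoint is ABCC2 transcript level from qRT-PCR, normalized to three housekeeping genes and fitted bidirectionally relative to DMSO. Human HepaRG cells received test chemical for 48 h at up to 100 uM (8 points, half-log steps, 0.5% DMSO), duplicate wells.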

[4] = read-out: Broad substrate specificity ATP-binding cassette transporter ABCG2 (Homo sapiens) (UniProt Q9UNQ0); experiment: LTEA_HepaRG_ABCG2: Life Technologies and Expression Analysis (LTEA) Assay for ABC Transporter (ABCG2) using HepaRG (AID 2283465)
In short: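 Differentiated HepaRG cells were exposed for 48 h in serum-free induction medium to 8 half-log concentrations, top 100 uM, in 0.5% DMSO. ABCG2 mRNA was measured by qRT-PCR, normalized to ACTB, GAPDH and POLR2A, with bidirectional fitting versus DMSO.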

[5] = read-out: ATP-citrate lyase (ACLY), ACLY (gene 47); experiment: LTEA_HepaRG_ACLY: Life Technologies and Expression Analysis (LTEA) Assay for ATP-citrate lyase (ACLY) using HepaRG (AID 2283466)
In short: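 Differentiated HepaRG cells exposed 48 h in serum-free induction medium to eight half-log concentrations up to 100 uM in 0.5% DMSO, duplicates. Transcript measured by Fluidigm TaqMan qRT-PCR, normalized to ACTB, GAPDH, POLR2A; bidirectional fit versus DMSO.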

[6] = read-out: Peroxisomal acyl-coenzyme A oxidase 1 (ACOX1) gene, ACOX1 (gene 51); experiment: LTEA_HepaRG_ACOX1: Life Technologies and Expression Analysis (LTEA) Assay for Peroxisomal acyl-coenzyme A oxidase 1 (ACOX1) gene using HepaRG (AID 2283467)
In short: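 HepaRG cells, plated 48 h then switched to serum-free induction medium, were exposed in duplicate for 48 h to 8-point half-log concentrations up to 100 uM in 0.5% DMSO. ACOX1 mRNA was measured by qRT-PCR, normalized to ACTB/GAPDH/POLR2A, and fitted bidirectionally versus DMSO.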

[7] = read-out: Alkaline Phosphatase, Placental (ALPP) gene, ALPP (gene 250); experiment: LTEA_HepaRG_ALPP: Life Technologies and Expression Analysis (LTEA) Assay for Alkaline Phosphatase, Placental (ALPP) gene using HepaRG (AID 2283468)
In short: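 ALPP transcript level, measured by qRT-PCR and normalized to three housekeeping genes (ACTB, GAPDH, POLR2A), after 48 h dosing of differentiated HepaRG in serum-free induction medium. Top concentration 100 uM with half-log dilutions (8 points, 0.5% DMSO, duplicates); bidirectional fitting relative to DMSO.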

[8] = read-out: Bcl-2 (BAD) gene, BAD (gene 572); experiment: LTEA_HepaRG_BAD: Life Technologies and Expression Analysis (LTEA) Assay for Bcl-2 (BAD) gene using HepaRG (AID 2283469)
In short: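 Differentiated HepaRG cells were exposed in duplicate in 0.5% DMSO for 48 h to eight-point half-log concentrations up to 100 uM. BAD mRNA was measured by Fluidigm TaqMan qRT-PCR, normalized to ACTB, GAPDH and POLR2A, and fitted bidirectionally against DMSO.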

[9] = read-out: Bcl-2 (BAX) gene, BAX (gene 581); experiment: LTEA_HepaRG_BAX: Life Technologies and Expression Analysis (LTEA) Assay for Bcl-2 (BAX) gene using HepaRG (AID 2283470)
In short: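 Differentiated HepaRG cells exposed 48 h in serum-free induction medium, eight half-log concentrations from 100 uM, in duplicate, 0.5% DMSO vehicle. BAX mRNA by TaqMan qRT-PCR, normalised to ACTB, GAPDH and POLR2A.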

[10] = read-out: adenosine kinase (ADK) gene, ADK (gene 132); experiment: LTEA_HepaRG_ADK: Life Technologies and Expression Analysis (LTEA) Assay for adenosine kinase (ADK) gene using HepaRG (AID 2283471)
In short: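 Differentiated HepaRG cells dosed 48 h in serum-free induction medium, 0.5% DMSO vehicle, eight half-log concentrations from 100 uM, in duplicate. ADK mRNA by TaqMan qRT-PCR normalised to ACTB, GAPDH, POLR2A; bidirectional fit versus DMSO.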

[11] = read-out: BCL2L11 (gene 10018); experiment: LTEA_HepaRG_BCL2L11: Life Technologies and Expression Analysis (LTEA) Assay for Bcl-2 (BCL2L11) gene using HepaRG (AID 2283473)
In short: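 BCL2L11 transcript levels are measured by Fluidigm qRT-PCR, normalized to three housekeeping genes. HepaRG cultures were plated 48 h, then treated 48 h with test chemical (top 100 uM, half-log, 0.5% DMSO vehicle); curves were fitted bidirectionally against DMSO.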

[12] = read-out: Apolipoprotein A-V (APOA5) gene, APOA5 (gene 116519); experiment: LTEA_HepaRG_APOA5: Life Technologies and Expression Analysis (LTEA) Assay for Apolipoprotein A-V (APOA5) gene using HepaRG (AID 2283474)
In short: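 APOA5 transcript levels were quantified by qRT-PCR, normalized to three housekeeping genes, after 48 h chemical treatment of HepaRG cells (8 points, 100 uM maximum, half-log steps, 0.5% DMSO). Curves fitted in both directions against vehicle.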

[13] = read-out: Apoptosis regulator Bcl-2 (Homo sapiens) (UniProt P10415); experiment: LTEA_HepaRG_BCL2: Life Technologies and Expression Analysis (LTEA) Assay for Bcl-2 gene using HepaRG (AID 2283475)
In short: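 Differentiated human HepaRG cells in serum-free induction medium exposed 48 h, in duplicate, to 8-point half-log series from 100 uM in 0.5% DMSO. BCL2 mRNA by qRT-PCR (TaqMan/Fluidigm), normalized to ACTB, GAPDH, POLR2A; bidirectional fit against DMSO.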

[14] = read-out: Bcl-2 (BID) gene, BID (gene 637); experiment: LTEA_HepaRG_BID: Life Technologies and Expression Analysis (LTEA) Assay for Bcl-2 (BID) gene using HepaRG (AID 2283476)
In short: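 Gene expression by qRT-PCR in HepaRG cells after 48 h exposure, duplicate wells, eight half-log concentrations topping at 100 uM in 0.5% DMSO. Normalized to ACTB, GAPDH, POLR2A; bidirectional fitting relative to DMSO.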

[15] = read-out: Caspase-3 (Homo sapiens) (UniProt P42574); experiment: LTEA_HepaRG_CASP3: Life Technologies and Expression Analysis (LTEA) Assay for cysteine-aspartic acid protease (CASP3) using HepaRG (AID 2283477)
In short: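 Expression of CASP3 was quantified by TaqMan qRT-PCR against three housekeeping genes (ACTB, GAPDH, POLR2A), bidirectionally versus 0.5% DMSO. HepaRG cultures received compounds in duplicate, top 100 uM with half-log steps, for 48 h in serum-free induction medium.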

[16] = read-out: Alpha-fetoprotein (AFP) gene, AFP (gene 174); experiment: LTEA_HepaRG_AFP: Life Technologies and Expression Analysis (LTEA) Assay for Alpha-fetoprotein (AFP) gene using HepaRG (AID 2283472)
In short: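 Differentiated human HepaRG cells exposed 48 h in serum-free induction medium, 8-point half-log series from 100 uM in 0.5% DMSO, duplicate. AFP mRNA by qRT-PCR, normalized to ACTB, GAPDH, POLR2A; bidirectional fit vs DMSO.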

[17] = read-out: Cytochrome P450 (CYP24A1), CYP24A1 (gene 1591); experiment: LTEA_HepaRG_CYP24A1: Life Technologies and Expression Analysis (LTEA) Assay for Cytochrome P450 (CYP24A1) using HepaRG (AID 2283478)
In short: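 mRNA of CYP24A1 quantified by TaqMan qRT-PCR (ACTB/GAPDH/POLR2A normalization) after 48 h chemical exposure of HepaRG cells, top concentration 100 uM, half-log steps, 0.5% DMSO vehicle, duplicates. Curves fitted bidirectionally against DMSO baseline.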

[18] = read-out: Cytochrome P450 (CYP1A2), CYP1A2 (gene 1544); experiment: LTEA_HepaRG_CYP1A2: Life Technologies and Expression Analysis (LTEA) Assay for Cytochrome P450 (CYP1A2) using HepaRG (AID 2283479)
In short: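 CYP1A2 transcript measured by TaqMan qRT-PCR against three housekeeping genes after 48-hour chemical exposure of HepaRG cells. Eight-point half-log series topping at 100 uM in 0.5% DMSO, duplicates; gain or loss fitted relative to vehicle.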

[19] = read-out: cysteine-aspartic acid protease (CASP8), CASP8 (gene 841); experiment: LTEA_HepaRG_CASP8: Life Technologies and Expression Analysis (LTEA) Assay for cysteine-aspartic acid protease (CASP8) using HepaRG (AID 2283480)
In short: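 Differentiated HepaRG cells in serum-free induction medium, 48 h exposure, eight-point half-log series from 100 uM in 0.5% DMSO, duplicates. CASP8 mRNA by qRT-PCR, normalized to ACTB, GAPDH, POLR2A; bidirectional fit versus DMSO.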

Measured: AC50

Chain of Caspase-3 (Homo sapiens) (P42574 whole entry, looked up): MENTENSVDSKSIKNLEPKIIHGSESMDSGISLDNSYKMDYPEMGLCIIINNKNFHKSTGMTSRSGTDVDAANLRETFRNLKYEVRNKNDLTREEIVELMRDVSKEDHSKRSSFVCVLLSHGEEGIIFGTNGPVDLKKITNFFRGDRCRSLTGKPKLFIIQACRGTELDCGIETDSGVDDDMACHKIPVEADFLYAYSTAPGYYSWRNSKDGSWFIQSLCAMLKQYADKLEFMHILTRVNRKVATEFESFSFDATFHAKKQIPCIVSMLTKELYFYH
Chain of Apoptosis regulator Bcl-2 (Homo sapiens) (P10415 whole entry, looked up): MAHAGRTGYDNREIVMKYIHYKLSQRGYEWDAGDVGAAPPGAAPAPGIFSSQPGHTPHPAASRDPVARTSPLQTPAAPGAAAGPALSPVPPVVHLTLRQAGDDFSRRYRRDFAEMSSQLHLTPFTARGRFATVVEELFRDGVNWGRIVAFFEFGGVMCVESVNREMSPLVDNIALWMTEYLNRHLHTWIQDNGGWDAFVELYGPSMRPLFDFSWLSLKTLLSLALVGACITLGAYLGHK
Chain of Broad substrate specificity ATP-binding cassette transporter ABCG2 (Homo sapiens) (Q9UNQ0 whole entry, looked up): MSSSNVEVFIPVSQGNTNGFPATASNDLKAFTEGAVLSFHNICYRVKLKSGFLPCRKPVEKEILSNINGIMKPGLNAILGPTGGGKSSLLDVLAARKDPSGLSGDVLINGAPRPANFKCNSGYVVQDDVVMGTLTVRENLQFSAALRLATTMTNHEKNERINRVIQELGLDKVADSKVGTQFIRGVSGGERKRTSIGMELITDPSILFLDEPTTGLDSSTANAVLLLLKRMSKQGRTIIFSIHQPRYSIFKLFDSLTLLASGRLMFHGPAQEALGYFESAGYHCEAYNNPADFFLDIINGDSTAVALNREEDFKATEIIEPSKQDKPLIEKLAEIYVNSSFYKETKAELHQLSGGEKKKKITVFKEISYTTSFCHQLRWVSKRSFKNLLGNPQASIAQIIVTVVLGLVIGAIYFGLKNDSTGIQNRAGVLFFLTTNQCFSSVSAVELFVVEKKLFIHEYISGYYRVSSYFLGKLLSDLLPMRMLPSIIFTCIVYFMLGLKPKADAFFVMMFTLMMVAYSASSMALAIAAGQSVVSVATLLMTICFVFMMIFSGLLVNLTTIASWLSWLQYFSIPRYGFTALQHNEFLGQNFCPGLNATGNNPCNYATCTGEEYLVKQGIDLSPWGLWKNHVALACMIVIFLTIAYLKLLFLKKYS

Cc1ccc(O)cc1
inactive: [1] | [2] | [3] | [4] | [5] | [6] | [7] | [8] | [9] | [10] | [11] | [12] | [13] | [14] | [15]

CCOCCO
inactive: [1] | [2] | [3] | [4] | [5] | [6] | [7] | [8] | [9] | [10] | [16] | [11] | [12] | [13] | [14] | [15] | [17] | [18] | [19]

CC(C)=CCC/C(C)=C\CO
inactive: [1] | [2] | [3] | [4] | [5] | [6] | [7] | [8] | [9] | [10] | [16] | [11] | [12] | [13] | [14] | [15] | [19]

O=c1[nH]c2ccc(S(=O)CCN3CCC(Cc4ccc(F)cc4)CC3)cc2o1 (stereo not given)
active: [3] 50 µM | [4] 50 µM | [7] 64.7 µM | [16] 61.1 µM
inactive: [1] | [2] | [5] | [6] | [8] | [9] | [10] | [11] | [13] | [14] | [15] | [17] | [18]

CCOC(=O)COc1ccc2c(c1)CC(NCC(O)c1cccc(Cl)c1)CC2 (stereo not given)
active: [7] 16 µM | [13] 45.8 µM
inactive: [1] | [2] | [3] | [4] | [5] | [6] | [8] | [9] | [10] | [16] | [11] | [12] | [14] | [15] | [17] | [18] | [19]

Cc1ccc(N)cc1O
inactive: [1] | [2] | [3] | [4] | [5] | [6] | [7] | [8] | [9] | [10] | [16] | [11] | [12] | [13] | [14] | [15] | [17]
active: [18] 26.8 µM

Cc1c(-c2cccnc2)c2ccccc2n1CCCCC(=O)O
active: [18] 50 µM
inactive: [1] | [2] | [3] | [4] | [5] | [6] | [7] | [8] | [9] | [10] | [16] | [11] | [12] | [13] | [14] | [15] | [17] | [19]

NC(=O)NO
inactive: [1] | [2] | [3] | [4] | [5] | [6] | [7] | [8] | [9] | [10] | [16] | [11] | [12] | [13] | [14] | [15] | [19]

CCOc1cccc(-n2cc(C(=O)N3CCN(c4cc(C(=O)O)c5ccccc5c4)CC3)nc2-c2ccc(C)cc2)c1
inactive: [1] | [2] | [8] | [17]
active: [3] 77.1 µM | [4] 85.6 µM | [5] 86.6 µM | [6] 70.1 µM | [7] 24.1 µM | [9] 12.5 µM | [10] 82.9 µM | [16] 29.8 µM | [11] 87.8 µM | [12] 64.2 µM | [13] 84.5 µM | [14] 80.7 µM | [15] 82.9 µM | [18] 27.7 µM | [19] 87.9 µM
